# Experimental data as given in PubChem BioAssay AID1159580 (chemical genetic matrix, 2015).
# Several values for one entry are separate records, joined by “and”; a condition that tells them apart may be missing. Identical values can stand only once. The whole screen tested about 5,500 compounds, of which about 2,000 (36%) were called active. Roughly 18% stayed inconclusive and do not appear here. Cut-off read from the data, not from the text of the source: active = normalized growth mostly below about 0.91 (no sharp cut-off); inconclusive = no clear call, values can overlap the other calls; inactive = mostly above about 0.92. This is one part of the list.
# Assay: chemical genetic growth profiling, strain panel (AID 1159580);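 note: tested at 20 µM; growth read once vehicle control cultures reached saturation at 30 °C; 1 = growth at the plate median or of vehicle wells; lower values mean less growth of the strain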
# Conditions: S. cerevisiae deletion strains, growth OD
compound,measurement,setting,value
Oc1cccc2cccnc12,normalized growth,"locus YAL021C, strain ccr4, stronger effect = lower value",0.0769 (active)
same,normalized growth,"locus YAL026C, strain drs2, stronger effect = lower value",0.0625 (active)
same,normalized growth,"locus YAL030W, strain snc1, stronger effect = lower value",0.0718 (active)
same,normalized growth,"locus YBL061C, strain skt5, stronger effect = lower value",0.0722 (active)
same,normalized growth,"locus YBR009C, strain hhf1, stronger effect = lower value",0.0681 (active)
same,normalized growth,"locus YBR021W, strain FUR4, stronger effect = lower value",0.0928 (active)
same,normalized growth,"locus YBR023C, strain chs3, stronger effect = lower value",0.076 (active)
same,normalized growth,"locus YBR171W, strain sec66, stronger effect = lower value",0.076 (active)
same,normalized growth,"locus YBR229C, strain ROT2, stronger effect = lower value",0.0533 (active)
same,normalized growth,"locus YBR231C, strain swc5, stronger effect = lower value",0.0897 (active)
same,normalized growth,"locus YBR279W, strain paf1, stronger effect = lower value",0.0618 (active)
same,normalized growth,"locus YCL011C, strain gbp2, stronger effect = lower value",0.0567 (active)
same,normalized growth,"locus YCL016C, strain dcc1, stronger effect = lower value",0.229 (active)
same,normalized growth,"locus YCL029C, strain bik1, stronger effect = lower value",0.738 (active)
same,normalized growth,"locus YCL061C, strain MRC1, stronger effect = lower value",0.064 (active)
same,normalized growth,"locus YCL069W, strain vba3, stronger effect = lower value",0.0627 (active)
same,normalized growth,"locus YCR088W, strain abp1, stronger effect = lower value",0.0593 (active)
same,normalized growth,"locus YDL005C, strain med2, stronger effect = lower value",0.646 (active)
same,normalized growth,"locus YDL035C, strain GPR1, stronger effect = lower value",0.0493 (active)
same,normalized growth,"locus YDL040C, strain nat1, stronger effect = lower value",0.476 (active)
same,normalized growth,"locus YDL074C, strain BRE1, stronger effect = lower value",0.0979 (active)
same,normalized growth,"locus YDL101C, strain DUN1, stronger effect = lower value",0.869 (active)
same,normalized growth,"locus YDL134C, strain PPH21, stronger effect = lower value",0.0515 (active)
same,normalized growth,"locus YDL185W, strain tfp1, stronger effect = lower value",0.0598 (active)
same,normalized growth,"locus YDL192W, strain arf1, stronger effect = lower value",0.0601 (active)
same,normalized growth,"locus YDR001C, strain nth1, stronger effect = lower value",0.0574 (active)
same,normalized growth,"locus YDR069C, strain doa4, stronger effect = lower value",0.0712 (active)
same,normalized growth,"locus YDR101C, strain arx1, stronger effect = lower value",0.375 (active)
same,normalized growth,"locus YDR137W, strain rgp1, stronger effect = lower value",0.0843 (active)
same,normalized growth,"locus YDR159W, strain sac3, stronger effect = lower value",0.616 (active)
same,normalized growth,"locus YDR162C, strain NBP2, stronger effect = lower value",0.0547 (active)
same,normalized growth,"locus YDR195W, strain ref2",0.117 (active)
same,normalized growth,"locus YDR297W, strain sur2, stronger effect = lower value",0.0588 (active)
same,normalized growth,"locus YDR318W, strain mcm21, stronger effect = lower value",0.0646 (active)
same,normalized growth,"locus YDR334W, strain swr1, stronger effect = lower value",0.0621 (active)
same,normalized growth,"locus YDR335W, strain msn5, stronger effect = lower value",0.0595 (active)
same,normalized growth,"locus YDR388W, stronger effect = lower value",0.0582 (active)
same,normalized growth,"locus YDR392W, strain spt3, stronger effect = lower value",0.0932 (active)
same,normalized growth,"locus YDR502C, strain sam2, stronger effect = lower value",0.0651 (active)
same,normalized growth,"locus YEL003W, strain gim4, stronger effect = lower value",0.0548 (active)
same,normalized growth,"locus YEL037C, strain rad23, stronger effect = lower value",0.0582 (active)
same,normalized growth,"locus YEL061C, strain CIN8 (second series), stronger effect = lower value",0.0606 (active)
same,normalized growth,"locus YEL061C, strain CIN8, stronger effect = lower value",0.0683 (active)
same,normalized growth,"locus YER015W, strain faa2, stronger effect = lower value",0.0643 (active)
same,normalized growth,"locus YER016W, strain bim1, stronger effect = lower value",0.0729 (active)
same,normalized growth,"locus YER110C, stronger effect = lower value",0.107 (active)
same,normalized growth,"locus YER111C, strain swi4, stronger effect = lower value",0.0869 (active)
same,normalized growth,"locus YER155C, strain BEM2 (second series), stronger effect = lower value",0.0885 (active)
same,normalized growth,"locus YER155C, strain BEM2, stronger effect = lower value",0.503 (active)
same,normalized growth,"locus YER167W, strain BCK2, stronger effect = lower value",0.0575 (active)
same,normalized growth,"locus YFR010W, strain ubp6, stronger effect = lower value",0.0669 (active)
same,normalized growth,"locus YGL078C, strain dbp3, stronger effect = lower value",0.0567 (active)
same,normalized growth,"locus YGL086W, strain mad1, stronger effect = lower value",0.0544 (active)
same,normalized growth,"locus YGL167C, strain pmr1, stronger effect = lower value",0.113 (active)
same,normalized growth,"locus YGL173C, strain kem1, stronger effect = lower value",0.07 (active)
same,normalized growth,"locus YGL227W, strain vid30, stronger effect = lower value",0.0635 (active)
same,normalized growth,"locus YGL240W, strain doc1, stronger effect = lower value",0.0777 (active)
same,normalized growth,"locus YGL248W, strain PDE1, stronger effect = lower value",0.0532 (active)
same,normalized growth,"locus YGL253W, strain hxk2, stronger effect = lower value",0.0539 (active)
same,normalized growth,"locus YGR135W, strain pre9, stronger effect = lower value",0.0644 (active)
same,normalized growth,"locus YGR252W, strain gcn5, stronger effect = lower value",0.152 (active)
same,normalized growth,"locus YHR013C, strain ard1, stronger effect = lower value",0.105 (active)
same,normalized growth,"locus YHR027C, strain rpn1, stronger effect = lower value",0.0611 (active)
same,normalized growth,"locus YHR030C, strain SLT2, stronger effect = lower value",0.0533 (active) and 0.903 (inactive)
same,normalized growth,"locus YHR079C, strain IRE1 (second series), stronger effect = lower value",0.0905 (active)
same,normalized growth,"locus YHR079C, strain IRE1, stronger effect = lower value",0.908 (inactive)
same,normalized growth,"locus YHR094C, strain hxt1, stronger effect = lower value",0.0596 (active)
same,normalized growth,"locus YHR129C, strain ARP1, stronger effect = lower value",0.576 (active)
same,normalized growth,"locus YHR142W, strain chs7, stronger effect = lower value",0.0731 (active)
same,normalized growth,"locus YHR200W, strain rpn10, stronger effect = lower value",0.0598 (active)
same,normalized growth,"locus YIL066C, strain RNR3, stronger effect = lower value",0.156 (active)
same,normalized growth,"locus YIL073C, strain SPO22, stronger effect = lower value",0.0972 (active)
same,normalized growth,"locus YIL125W, strain kgd1, stronger effect = lower value",0.0587 (active)
same,normalized growth,"locus YIR030C, strain dcg1, stronger effect = lower value",0.0603 (active)
same,normalized growth,"locus YJL092W, strain hpr5, stronger effect = lower value",0.058 (active)
same,normalized growth,"locus YJL095W, strain BCK1 (second series), stronger effect = lower value",0.09 (active)
same,normalized growth,"locus YJL095W, strain BCK1, stronger effect = lower value",0.165 (active) and 0.93 (inactive)
same,normalized growth,"locus YJL115W, strain asf1, stronger effect = lower value",0.0712 (active)
same,normalized growth,"locus YJL129C, strain trk1, stronger effect = lower value",0.0863 (active)
same,normalized growth,"locus YJL134W, strain LCB3, stronger effect = lower value",0.388 (active)
same,normalized growth,"locus YJL154C, strain vps35, stronger effect = lower value",0.0589 (active)
same,normalized growth,"locus YJL164C, strain tpk1, stronger effect = lower value",0.0791 (active)
same,normalized growth,"locus YJL166W, strain qcr8, stronger effect = lower value",0.0604 (active)
same,normalized growth,"locus YJL168C, strain set2, stronger effect = lower value",0.0577 (active)
same,normalized growth,"locus YJL187C, strain SWE1 (second series), stronger effect = lower value",0.057 (active)
same,normalized growth,"locus YJL187C, strain SWE1, stronger effect = lower value",0.101 (active)
same,normalized growth,"locus YJR043C, strain POL32, stronger effect = lower value",0.0576 (active)
same,normalized growth,"locus YJR066W, strain TOR1, stronger effect = lower value",0.871 (inactive)
